Measured values published in PubChem BioAssay (NCI).
Compounds without any hit were thinned out: in the full panel of roughly 83,000, 20% have a hit.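 For each line, cells grew in 96-well plates with the test compound present at a single concentration for 48 hours.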 The source made the active and inactive calls. The calls were made as follows: active = growth percent below 10; inactive = the rest.

How the values were obtained:
Assay in all cases: NCI-60 one-dose screen, 48 h (100 = growth as untreated, 0 = no growth, -100 = all killed)
Conditions in all cases: 10 µM unless noted
[1] = tested on: HCT-15 colon
[2] = tested on: HT29 colon
[3] = tested on: SNB-75 CNS
[4] = tested on: SNB-19 CNS
[5] = tested on: U251 CNS
[6] = tested on: PC-3 prostate
[7] = tested on: SK-MEL-5 melanoma
[8] = tested on: UACC-62 melanoma
[9] = tested on: LOX IMVI melanoma
[10] = tested on: SK-MEL-28 melanoma

Measured: growth

O=C1NC(=O)C(Cc2ccc(OCc3ccc(-c4ccc(Cl)cc4Cl)cc3)cc2)S1 (stereo not given)
inactive: [1] 39.5% | [2] 86.3% | [3] 59.1% | [4] 73.8% | [5] 57.6% | [6] 32.2% | [8] 41.9% | [9] 37.1% | [10] 65.3%
active: [7] -28.4%

COc1ccc(Nc2ncc(Br)c(NCCCNC(=O)c3cccs3)n2)cc1
inactive: [1] 34.5% | [2] 51.6% | [3] 48.9% | [4] 56.8% | [5] 52.7% | [6] 42.1% | [7] 69.5% | [8] 45.7% | [9] 14.6% | [10] 68.4%

Cc1c(O)cc(-c2cnc(Nc3ccccc3)s2)c(O)c1C
inactive: [1] 92.2% | [2] 109% | [3] 104% | [4] 106% | [5] 100% | [6] 76% | [7] 93.4% | [8] 78.1% | [9] 78.3% | [10] 104%

COc1c(C(=O)Nc2ccc(C)c(Br)c2)ccc2ccccc12
inactive: [1] 61.2% | [2] 78.5% | [3] 88.4% | [4] 95.3% | [5] 96.2% | [6] 87.7% | [7] 98.3% | [8] 71.6% | [9] 95.1% | [10] 93.3%

COC(=O)[C@]12CCC(C)(C)C[C@H]1[C@H]1/C(=N/OCCc3nn[nH]n3)C[C@@H]3[C@@]4(C)CC[C@H](OC(C)=O)C(C)(C)[C@@H]4CC[C@@]3(C)[C@]1(C)CC2
inactive: [1] 33.3% | [2] 43.1% | [3] 43% | [4] 34% | [5] 36.3% | [6] 26.7% | [8] 13.2% | [9] 19.8% | [10] 41.9%
active: [7] -45%

C#CCOc1cccc(Nc2ncnc3cc(NC(=O)C=C)ccc23)c1
active: [1] 7.73% | [2] 1.75% | [7] 8.74% | [8] 9.66% | [9] 3.54%
inactive: [3] 24.7% | [4] 33.8% | [5] 33.1% | [6] 24.2% | [10] 49%

c1csc(-c2ccc(CNc3c4ccccc4nc4ccccc34)cc2)c1
inactive: [3] 36.1% | [4] 46.2% | [6] 24% | [8] 64.5%
active: [1] -66.2% | [2] -46.8% | [5] -72.7% | [7] -90.7% | [9] -90.7% | [10] -86%

CCOC(=O)c1ccc2c(c1)nc(-c1ccccc1)n2C1CCCCC1
inactive: [1] 78.2% | [2] 67.4% | [3] 97% | [4] 105% | [5] 88.8% | [6] 74.1% | [7] 93.8% | [8] 88% | [9] 99.2% | [10] 107%

COc1ccc(-c2cc(-c3cccnc3)nc3sc4c(=O)[nH]c(-c5ccc(Cl)cc5)nc4c23)cc1OC
inactive: [1] 97% | [2] 96.3% | [3] 87.4% | [4] 95.9% | [5] 82.7% | [6] 90.4% | [7] 89.9% | [8] 90.5% | [9] 86% | [10] 102%

Cc1sc2nc(NCCc3c[nH]c4ccc(Cl)cc34)[nH]c(=O)c2c1C
inactive: [2] 19.6% | [3] 23.5% | [4] 63.8% | [5] 32.3% | [6] 29.2% | [7] 50.4% | [8] 42.3% | [9] 26.5% | [10] 70.1%
active: [1] 7.96%

O=C1/C(=C/c2ccc([N+](=O)[O-])cc2)COc2ccc(O)cc21
active: [2] 4.43% | [9] 1.76%
inactive: [1] 28.3% | [3] 83.4% | [4] 91.4% | [5] 66.1% | [6] 88.3% | [7] 94% | [8] 76.3% | [10] 108%

C=C1C(=O)O[C@H]2[C@H]1CC/C(Cn1cc(-c3ccccc3)nn1)=C\CC[C@@]1(C)O[C@@H]21
active: [1] -70.4% | [2] -58.3% | [8] -45.2% | [9] -84.7% | [10] -26.9%
inactive: [3] 64.2% | [4] 68.1% | [5] 50.2% | [6] 37.3% | [7] 21%

O=C(NCc1ccc(Cl)cc1Cl)C1CCC(=O)N1c1cccs1 (stereo not given)
inactive: [1] 96.5% | [2] 89.9% | [3] 77.6% | [4] 99.9% | [5] 89.4% | [6] 87.4% | [7] 102% | [8] 80.7% | [9] 89.1% | [10] 93.4%

CC(C)=CC(=O)OCC(=O)O[C@@H]1C[C@]2(C(C)C)O[C@@]1(C)[C@@H]1CC[C@@H](C)[C@H]1[C@@H]2OC(=O)/C=C/c1ccccc1
inactive: [1] 86.8% | [2] 85.8% | [3] 88.7% | [4] 99.3% | [5] 81.8% | [6] 63.7% | [7] 90.5% | [8] 78.5% | [9] 86.9% | [10] 103%

CC(C)Cn1cnc2c(=O)[nH]c(N)nc21
inactive: [1] 106% | [2] 79.2% | [3] 84.4% | [4] 100% | [5] 94.8% | [6] 92.8% | [7] 98.9% | [8] 103% | [9] 97.8% | [10] 115%

O=C(Nc1ccccc1)Nc1ncnc2c1ncn2-c1ccc(Cl)cc1
inactive: [1] 79% | [2] 80.4% | [3] 44.3% | [4] 97.1% | [5] 77.6% | [6] 104% | [7] 94.9% | [8] 89.3% | [9] 91.9% | [10] 95.5%

O=C1/C(=C/c2cccc(F)c2)CN(C(=O)C(Cl)Cl)C/C1=C\c1cccc(F)c1
active: [1] -64.7% | [2] 1.62% | [3] -52.2% | [4] -88.2% | [5] -90.2% | [6] -77.8% | [7] -82.2% | [8] -83.5% | [9] -92.1% | [10] -80.3%

COc1ccc(CN2c3ccccc3Sc3ccccc32)cc1F
inactive: [1] 15.9% | [3] 45.1% | [4] 34.6% | [5] 20.1% | [6] 21.2% | [7] 22.3% | [8] 28.5% | [9] 39.9% | [10] 56.8%
active: [2] -4.41%

COc1ccc2c(c1OC)CO[C@@H]2[C@H]1c2c(cc3c(c2OC)OCO3)CCN1S(=O)(=O)c1cn(C)cn1
inactive: [1] 13.5% | [2] 16.9% | [3] 27.7% | [4] 33.2% | [6] 24% | [7] 23.4% | [8] 27.6% | [9] 38% | [10] 55.3%
active: [5] 9.29%

O=C(CSc1nc2sc3c(c2c(=O)n1-c1ccccc1)CCCCC3)N/N=C/c1cccc([N+](=O)[O-])c1
active: [3] 6.05%
inactive: [1] 53.8% | [2] 32.3% | [4] 83.6% | [5] 49.1% | [6] 38.5% | [7] 67.6% | [8] 65.9% | [9] 76.5% | [10] 74%

O=C(Nc1nc2ccccc2s1)c1ccc(F)cc1
inactive: [1] 85.5% | [2] 108% | [3] 96.7% | [4] 126% | [5] 99.7% | [6] 96.6% | [7] 91.3% | [8] 89.5% | [9] 101% | [10] 114%

COc1cc(OCc2cccc(Br)c2C)cc(OC)c1C=O
inactive: [1] 80.6% | [2] 75% | [3] 90.2% | [4] 91.8% | [5] 87% | [6] 79.6% | [7] 91.9% | [8] 36.5% | [9] 90.1% | [10] 99.5%

C=C(C)[C@@H]1CC[C@]2(CO)CC[C@]3(C)[C@H](CC[C@@H]4[C@@]5(C)CC[C@H](NCO)C(C)(C)[C@@H]5CC[C@]43C)[C@@H]12
inactive: [4] 42.3% | [8] 83.6%
active: [1] -80.7% | [2] -39.4% | [3] -94.7% | [5] -68.6% | [6] -3.03% | [7] -90.1% | [9] -99.8% | [10] -86.3%

COc1ccc(C(O)c2cc3c(N)c(C(=O)Nc4cccc(Br)c4)sc3nc2C)cc1 (stereo not given)
active: [1] 7.7% | [2] 8.32% | [7] -72.9%
inactive: [3] 24.4% | [4] 24.6% | [5] 15.7% | [6] 15.6% | [8] 13.5% | [9] 15.5% | [10] 50.7%

NC(N)=NCCCCCNc1noc(Cc2c[nH]c3cc(Br)ccc23)n1
inactive: [1] 102% | [2] 73.7% | [3] 37.6% | [4] 37.5% | [5] 21.6% | [6] 31.8% | [7] 68.1% | [8] 56.1% | [9] 70.5% | [10] 86.9%

COc1ccc(C(C)=O)cc1S(=O)(=O)Nc1c(N)nc(SC)[nH]c1=O
inactive: [1] 100% | [2] 104% | [3] 98.2% | [4] 109% | [5] 111% | [6] 104% | [7] 100% | [8] 97.1% | [9] 96.3% | [10] 109%
